Measured values from the supplement of paper PMC3334620.
In all, about 33,000 sequences were measured (“E-score (-0.5 to 0.5)”: median about -0.0014, highest 2% from about 0.25 on). The list comes from a sample in which the highest values are over-represented; it also holds similar and randomly drawn sequences.

Target: T1, Cad1 (UniProt P24813)
T1 sequence: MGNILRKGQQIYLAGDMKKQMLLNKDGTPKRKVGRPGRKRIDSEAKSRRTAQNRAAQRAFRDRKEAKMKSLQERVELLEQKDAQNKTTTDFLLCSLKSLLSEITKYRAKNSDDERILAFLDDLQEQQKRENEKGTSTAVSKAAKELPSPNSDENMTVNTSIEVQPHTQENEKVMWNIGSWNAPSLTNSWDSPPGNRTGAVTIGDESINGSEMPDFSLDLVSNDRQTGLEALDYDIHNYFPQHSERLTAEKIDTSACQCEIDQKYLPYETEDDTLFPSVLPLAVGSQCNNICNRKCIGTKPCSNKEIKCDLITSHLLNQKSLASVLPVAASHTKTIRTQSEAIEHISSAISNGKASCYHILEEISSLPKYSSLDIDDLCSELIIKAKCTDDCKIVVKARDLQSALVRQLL
Assay: PBM E-score (8-mer binding enrichment) (E-score (-0.5 to 0.5)); higher = stronger / more preferred TF binding
Conditions: protein concentration: 100 nM; construct: GST-full length
Description: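 Universal 'all 10-mer' protein binding microarrays (Agilent AMADID 015681) probed with GST-tagged S. cerevisiae TFs (full-length or DBD) made by in vitro transcription/translation (PURExpress), about 100-200 nM. Bound TF was detected with fluorescent anti-GST. Each ungapped 8-mer (which stands for itself and its reverse complement) is scored by the PBM enrichment score (E-score), a modified Wilcoxon-Mann-Whitney statistic from -0.5 to +0.5, computed with the Universal PBM Analysis Suite. Scale: above 0.35 generally sequence-specific binding.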

Sequence	PBM E-score
CGTAACCC	-0.0539
TGGAGTAA	0.149
ATTCGCAC	0.00983
GGAAGACA	-0.0527
AGATGGGA	-0.204
ATAAGAAC	0.205
CCTCAACA	0.0958
AGCCGGCG	0.0742
ACTGATTG	0.0651
CGCGTGAC	0.056
CACGGATA	0.22
CCCGCGGA	0.0649
CGAACAAA	0.28
CTGCTGTC	-0.0811
AAACTTAT	0.256
ACTAAGCT	0.223
GTATATTA	0.115
AGCACTAA	0.094
GCGGAGAC	0.267
TCATGTCA	0.139
AAATCGTG	0.263
ATTATATA	0.306
CTAACTGC	-0.0676
GTGCGCAA	0.0688
ATTTTATA	0.221

Sequence	PBM E-score
AGTTCATG	0.265
CACAGGAG	0.0278
AGATTAAT	0.16
CGATATTC	0.173
GAGAGAAA	0.14
TGGAACAA	0.144
AATGCGCT	0.0389
ACATATAC	0.0911
CCTTAGTA	0.0752
ACACAGAT	0.0606
ACAAGCGG	0.0904
AAAATTTT	0.234
CATTTATC	0.15
AATTGATA	0.206
AACATAAC	0.135
CTTTCAGA	0.0705
AATATTCG	0.273
GAGGTGGC	-0.149
AAATTTGA	0.325
GGACGTCA	-0.159
AGGTCAAC	0.00774
TGCACTAA	0.32
GGCGACAC	0.0142
ATAATTAA	0.323
AAAAGTAA	0.265

Sequence	PBM E-score
AATCTCAT	0.0796
ACATAATG	0.172
ATGCGACC	0.0488
AAATGATC	-0.133
CATTAATC	0.153
AAATATGA	0.234
GCCGCGGC	0.347
ACCACACC	-0.169
CGTCGACC	0.118
AATTTTGG	0.149
ACTATTGG	0.025
CCAGCCAG	-0.207
ATGTAATC	0.168
CCTATTAC	-0.0089
GCATAAGC	0.254
AGACCACA	-0.0838
AGGCGCGC	0.161
ACAGACAA	0.29
CTATATAC	0.27
AAGGGGGT	-0.389
ATGCGCAT	0.334
CGTCCGAA	0.1
ATAGTGTA	0.0723
CCCGCCGC	-0.0389
CGTCGACG	0.103

Sequence	PBM E-score
CATATTAG	0.179
ATCGTGCC	0.102
AAACTTAC	0.0226
GTTACAAA	0.223
AGTGTGGG	-0.0209
CCCTTGGA	0.00683
GTTTATAA	0.264
ATATAGAA	0.00309
AAAATTAC	0.072
ACAGACCC	-0.211
AATCGATT	0.198
AGATGGAG	-0.0255
ACATGGAT	0.0578
CGCAGACC	-0.146
AGAATTCG	0.051
GGTCGCGA	0.273
AGCCGCAT	-0.0263
CCAAATAA	0.15
TACTTGAA	0.0482
AGAGCGAG	-0.0569
GCGCATTA	0.265
TAAGTCCA	0.0496
GAATCAAA	0.0378
AATTTTGT	0.143
AAACGTTG	-0.0452

Sequence	PBM E-score
ATTATTCG	0.195
AACCAGTA	0.157
AATAACGC	-0.0922
CAAACTAC	-0.0121
ATATTACG	0.24
GATATACA	0.0899
CACTAAGC	0.0972
AGTAATTG	0.0751
CTCTCCTA	-0.129
CCGCGAAA	0.0147
CTTAATAC	-0.0147
GCAGCGGA	-0.0753
TAATATCA	0.167
ATAATAAA	0.243
CGTCCGTA	-0.0771
CCAAGACC	-0.0342
CTCCGGAA	0.00101
GACAAGCA	-0.021
ACTAATAA	0.226
ATATCGCC	0.0776
AGCCAACT	-0.117
ATTTCTCG	0.332
ATTAGCAA	0.304
ATTATAAA	0.276
CTTTGTAA	0.333

Sequence	PBM E-score
GTCACTTA	0.151
ATAATCGA	0.146
AAACCGCC	-0.0149
GGCTTAAC	0.0615
ATTCCGCA	-0.0887
CGCGTTCC	0.132
ATATTACC	0.28
ATGAGCCA	0.107
AACGGATA	0.252
AAAGAACC	0.0643
GATTTCGA	-0.0223
CGCGTGAG	0.269
AAATTACC	0.081
CTGACATA	0.205
CGATCGCA	0.169
CTACCTAA	0.0375
GCGTCGAC	0.252
GGTGATTA	0.236
AAATTCAC	0.0164
CGCGCGGC	0.261
CTTATAAA	0.275
AGGGGGAA	-0.248
AATCGCGA	0.196
ACCATCTG	-0.0991
AGCGCGCA	0.355

Sequence	PBM E-score
ACTAGTTG	-0.0546
CCGTTCCC	-0.0828
TCGCAGAA	-0.192
CTACCTCA	-0.107
ATTATAAT	0.227
CAATAATA	0.208
AACGCCAT	-0.0315
CCTAGCAA	-0.0559
GCATATGA	0.118
ACGATTAA	0.0443
ACCGAGAT	0.0127
GCCATAAA	0.125
ACACTATC	0.115
CAGTAAGA	0.194
CTAATTAG	0.41
CTCGGGGA	-0.0482
AGCGCCAA	-0.0679
ATACACTA	0.205
AAACGGAA	0.266
ACCCGGAC	-0.179
ACTTACAT	0.0914
CGGAACAA	0.29
ATATCATA	0.166
